Measured values from PubChem BioAssay.
Calls of active or inactive are those of the source.

Assays:
[1] = binders of probe aFSTL3 on microarray, primary screen, stem cell growth factor project, biochemical, small-molecule microarray, fluorescence 635/667 (AID 1064); settings: higher = more signal;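 also: measures binding of the biotinylated anti-FSTL3 antibody to printed compounds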
[2] = binders from COS7 lysate, DM2A8 probe, primary screen, torsin A project, cell lysate, small-molecule microarray, fluorescence 635/667 (AID 1065); settings: higher = more signal, COS7 lysate expressing mutant human TOR1A
[3] = binders of probe aFGF2 on microarray, primary screen, stem cell growth factor project, biochemical, small-molecule microarray, fluorescence 635/667 (AID 1067); settings: higher = more signal;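 also: measures binding of biotinylated aFGF2 protein to printed compounds on slides; z-score merges feature fluorescence and signal-to-noise across triplicate slides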
[4] = binders of probe aFGF10 on microarray, primary screen, stem cell growth factor project, biochemical, small-molecule microarray, fluorescence 635/667 (AID 1071); settings: higher = more signal;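 also: score merges 667 nm spot intensity and signal to noise from triplicate slides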
[5] = molecular target: Neurogenic locus notch homolog protein 2 (Homo sapiens) (UniProt Q04721); assay: Notch2 binders on small-molecule microarrays, primary screen, biochemical, small-molecule microarray, 635 nm fluorescence, stem cell growth factors (AID 1073); settings: Notch2 binding, higher = more signal
[6] = molecular target: Pro-neuregulin-1, membrane-bound isoform (Homo sapiens) (UniProt Q02297); assay: NRG1 binders on small-molecule microarrays, primary screen, psychiatric disease protein project, biochemical, small-molecule microarray, fluorescence 635/667 (AID 1075); settings: NRG1 binding, 635 nm fluorescence, higher = more signal;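 also: score combines 667 nm spot fluorescence with signal to noise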
Sequence of Pro-neuregulin-1, membrane-bound isoform (Homo sapiens) (Q02297 whole entry, looked up, the tested form may be a part, canonical isoform): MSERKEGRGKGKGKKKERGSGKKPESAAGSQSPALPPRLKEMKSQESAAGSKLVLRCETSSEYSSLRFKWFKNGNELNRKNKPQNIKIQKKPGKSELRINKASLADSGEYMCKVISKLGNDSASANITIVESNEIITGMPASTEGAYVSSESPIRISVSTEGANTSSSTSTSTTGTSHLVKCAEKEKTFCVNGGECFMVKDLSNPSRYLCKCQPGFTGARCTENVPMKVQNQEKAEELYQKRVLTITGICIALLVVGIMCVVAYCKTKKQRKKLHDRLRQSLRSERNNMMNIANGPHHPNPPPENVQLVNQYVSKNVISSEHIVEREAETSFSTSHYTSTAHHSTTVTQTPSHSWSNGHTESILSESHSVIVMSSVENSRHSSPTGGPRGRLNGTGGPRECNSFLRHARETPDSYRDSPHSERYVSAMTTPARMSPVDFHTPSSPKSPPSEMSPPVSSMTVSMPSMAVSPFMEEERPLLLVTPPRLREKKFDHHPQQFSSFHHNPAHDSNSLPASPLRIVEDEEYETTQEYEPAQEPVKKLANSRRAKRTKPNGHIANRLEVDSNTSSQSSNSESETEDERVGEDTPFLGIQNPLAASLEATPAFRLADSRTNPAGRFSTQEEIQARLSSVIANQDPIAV

[7] = test system: Neuregulin-1 EGF-like domain; assay: binders of neuregulin-1 EGF-like domain, primary screen, biochemical, small-molecule microarray, 635 nm fluorescence (AID 1081); settings: small-molecule microarray binding, higher = more signal;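 also: binding of the protein to compounds printed on small-molecule microarray slides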
[8] = FRG1 promoter luciferase signal modulators, primary screen, FRG1 inhibition for FSHD, cell-based, C2C12 myotubes, firefly/Renilla luciferase, luminescence (AID 1084); settings: higher = more signal, called active from +8 up or from −8 down
[9] = binders of probe aFST on microarray, primary screen, stem cell growth factor project, biochemical, small-molecule microarray, fluorescence 635/667 (AID 1086); settings: higher = more signal;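 also: score merges 667 nm fluorescence with signal-to-noise of each printed compound spot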
[10] = binders of probe aHhip on microarray, primary screen, stem cell growth factor project, biochemical, small-molecule microarray, fluorescence 635/667 (AID 1087); settings: higher = more signal;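 also: score merges spot fluorescence at 667nm with spot signal to noise ratio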
[11] = test system: PRMT1 (protein arginine N-methyltransferase 1); assay: PRMT1 binders on small-molecule microarrays, primary screen, biochemical, small-molecule microarray, 635 nm fluorescence (AID 1088); settings: small-molecule microarray binding, higher = more signal;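 also: binding of Prmt1 protein to compounds spotted on small-molecule microarray slides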
[12] = yeast growth modulation, basal conditions, primary screen, YJM789 clinical isolate, OD600, 24 h (AID 1089);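 also: growth of clinical yeast isolate S. cerevisiae YJM 789 seeded 1000 cells per well; test concentration not given here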; settings: S. cerevisiae YJM789 growth, higher = more signal, called active from +8 up or from −8 down
[13] = fission yeast growth modulation, primary screen, strain 972, OD600, 24 h, no modulator (AID 1090);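 also: basal condition with compound alone and no growth modifier present; test concentration not given here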; settings: S. pombe 972 growth, higher = more signal, called active from +8 up or from −8 down
[14] = S. cerevisiae growth modulation with rapamycin, primary screen, strain BY4716, OD600, 96 h (AID 1091); settings: higher = more signal, called active from +8 up or from −8 down; also: test concentration not given here
[15] = molecular target: Torsin-1A-interacting protein 2 (Homo sapiens) (UniProt Q8NFQ8); assay: LULL1 binders on small-molecule microarray, primary screen, cell lysate, human LULL1 lysate, 635/667 nm fluorescence (AID 1092); settings: hLULL1 lysate binding, 635 nm fluorescence, higher = more signal;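 also: probe is lysate of COS7 cells overexpressing human LULL1; score merges per-feature 667 nm fluorescence with signal-to-noise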
Sequence of Torsin-1A-interacting protein 2 (Homo sapiens) (Q8NFQ8 whole entry, looked up): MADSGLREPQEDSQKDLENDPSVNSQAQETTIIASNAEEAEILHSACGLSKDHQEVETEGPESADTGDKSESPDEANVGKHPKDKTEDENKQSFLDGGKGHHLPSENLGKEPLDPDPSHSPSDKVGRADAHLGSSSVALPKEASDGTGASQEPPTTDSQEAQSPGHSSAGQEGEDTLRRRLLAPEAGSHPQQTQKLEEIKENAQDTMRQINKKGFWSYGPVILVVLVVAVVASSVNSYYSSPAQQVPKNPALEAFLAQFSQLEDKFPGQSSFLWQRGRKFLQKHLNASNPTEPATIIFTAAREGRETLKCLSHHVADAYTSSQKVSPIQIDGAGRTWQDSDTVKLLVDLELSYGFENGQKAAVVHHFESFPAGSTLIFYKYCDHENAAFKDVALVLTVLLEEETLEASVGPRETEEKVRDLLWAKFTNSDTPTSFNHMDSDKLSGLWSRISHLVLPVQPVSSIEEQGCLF

[16] = E. coli growth modulation, two-sided OD650, primary screen, E. coli filamentation project, strain DRC41, 24 h (AID 1093); settings: OD650, 24 h, higher = more signal, called active from +8 up or from −8 down;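 also: MC1000 strain lacking acrAB efflux and sulA so SOS filamentation is blocked; test concentration not given here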
[17] = small-molecule microarray binders of probe aLefty2, primary screen, biochemical, biotinylated probe, 635/667 nm fluorescence (AID 1094); settings: higher = more signal;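 also: score merges spot fluorescence near 667 nm with spot signal-to-noise ratio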
[18] = test system: Noggin (protein binding on small-molecule microarray); assay: Noggin binders on small-molecule microarray, primary screen, biochemical, 635/667 nm fluorescence (AID 1095); settings: 635 nm fluorescence, higher = more signal;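 also: score merges 667 nm feature fluorescence with signal to noise over triplicate slides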
[19] = molecular target: Neurogenic locus notch homolog protein 3 (Homo sapiens) (UniProt Q9UM47); assay: NOTCH3 binders on small-molecule microarray, primary screen, biochemical, 635/667 nm fluorescence (AID 1096); settings: NOTCH3 binding, 635 nm fluorescence, higher = more signal
Sequence of Neurogenic locus notch homolog protein 3 (Homo sapiens) (Q9UM47 whole entry, looked up): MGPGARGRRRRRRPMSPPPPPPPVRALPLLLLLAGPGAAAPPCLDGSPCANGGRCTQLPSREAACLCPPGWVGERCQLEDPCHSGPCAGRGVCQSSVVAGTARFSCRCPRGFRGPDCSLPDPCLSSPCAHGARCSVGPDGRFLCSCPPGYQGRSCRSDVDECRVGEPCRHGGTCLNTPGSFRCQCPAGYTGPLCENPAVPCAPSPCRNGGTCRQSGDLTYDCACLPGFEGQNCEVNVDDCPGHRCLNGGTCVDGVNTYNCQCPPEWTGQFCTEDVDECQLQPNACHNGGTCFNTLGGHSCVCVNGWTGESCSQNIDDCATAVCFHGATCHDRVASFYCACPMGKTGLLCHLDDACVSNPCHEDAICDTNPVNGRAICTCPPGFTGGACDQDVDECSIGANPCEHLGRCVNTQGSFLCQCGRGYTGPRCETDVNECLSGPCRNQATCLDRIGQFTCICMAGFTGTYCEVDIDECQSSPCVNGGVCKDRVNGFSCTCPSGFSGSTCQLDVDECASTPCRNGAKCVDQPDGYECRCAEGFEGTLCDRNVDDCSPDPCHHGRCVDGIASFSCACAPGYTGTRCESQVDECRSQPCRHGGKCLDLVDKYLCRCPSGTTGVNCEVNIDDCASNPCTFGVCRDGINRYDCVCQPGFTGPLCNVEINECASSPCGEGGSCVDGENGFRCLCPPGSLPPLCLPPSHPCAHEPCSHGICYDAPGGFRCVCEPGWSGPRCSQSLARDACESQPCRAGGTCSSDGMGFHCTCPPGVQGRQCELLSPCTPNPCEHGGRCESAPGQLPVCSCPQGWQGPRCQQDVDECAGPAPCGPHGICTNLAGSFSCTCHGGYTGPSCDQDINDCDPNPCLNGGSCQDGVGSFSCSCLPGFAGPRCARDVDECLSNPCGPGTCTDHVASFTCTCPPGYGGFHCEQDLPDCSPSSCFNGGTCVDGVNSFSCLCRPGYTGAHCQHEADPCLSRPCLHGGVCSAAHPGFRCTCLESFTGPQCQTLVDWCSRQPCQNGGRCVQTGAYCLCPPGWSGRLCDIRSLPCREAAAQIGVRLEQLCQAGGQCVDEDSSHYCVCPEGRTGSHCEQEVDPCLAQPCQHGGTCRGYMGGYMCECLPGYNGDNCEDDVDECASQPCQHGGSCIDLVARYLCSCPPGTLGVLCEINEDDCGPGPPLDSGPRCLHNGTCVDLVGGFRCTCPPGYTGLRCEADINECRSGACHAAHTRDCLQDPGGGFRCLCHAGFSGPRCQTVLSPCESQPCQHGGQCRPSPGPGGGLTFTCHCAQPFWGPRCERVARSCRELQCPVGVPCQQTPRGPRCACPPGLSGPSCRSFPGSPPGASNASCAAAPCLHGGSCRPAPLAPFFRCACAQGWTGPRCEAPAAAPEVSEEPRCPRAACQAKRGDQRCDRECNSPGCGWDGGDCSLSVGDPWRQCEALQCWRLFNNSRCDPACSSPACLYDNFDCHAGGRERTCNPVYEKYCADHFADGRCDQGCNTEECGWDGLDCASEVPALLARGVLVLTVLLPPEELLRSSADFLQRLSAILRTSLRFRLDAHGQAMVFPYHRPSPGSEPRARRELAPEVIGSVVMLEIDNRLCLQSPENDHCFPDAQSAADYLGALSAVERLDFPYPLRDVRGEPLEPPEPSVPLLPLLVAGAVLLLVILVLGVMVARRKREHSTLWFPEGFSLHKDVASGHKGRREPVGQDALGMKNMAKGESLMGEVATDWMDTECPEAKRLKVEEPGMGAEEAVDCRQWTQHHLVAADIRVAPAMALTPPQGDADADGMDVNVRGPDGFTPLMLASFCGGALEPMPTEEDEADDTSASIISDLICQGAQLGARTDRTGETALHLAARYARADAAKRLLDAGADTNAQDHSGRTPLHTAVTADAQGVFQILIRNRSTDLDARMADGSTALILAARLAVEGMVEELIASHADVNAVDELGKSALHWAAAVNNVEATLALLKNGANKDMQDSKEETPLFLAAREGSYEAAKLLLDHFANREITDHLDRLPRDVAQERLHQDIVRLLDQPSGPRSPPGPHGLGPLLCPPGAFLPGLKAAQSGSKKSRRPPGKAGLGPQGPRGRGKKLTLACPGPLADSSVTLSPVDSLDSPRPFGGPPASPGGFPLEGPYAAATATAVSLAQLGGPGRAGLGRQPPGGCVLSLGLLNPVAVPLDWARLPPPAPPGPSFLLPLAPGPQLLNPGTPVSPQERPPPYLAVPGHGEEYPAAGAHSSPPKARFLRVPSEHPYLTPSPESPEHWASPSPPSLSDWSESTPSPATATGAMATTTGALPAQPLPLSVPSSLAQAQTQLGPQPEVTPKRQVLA

[20] = small-molecule microarray binders of probe aEGFR, primary screen, biochemical, biotinylated probe, 635/667 nm fluorescence (AID 1097); settings: higher = more signal;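 also: probe is a biotinylated anti-EGFR antibody binding compounds printed on slides; score combines fluorescence near 667 nm and signal to noise of each spot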

| SMILES | composite z-score [1] | composite z-score [2] | composite z-score [3] | composite z-score [4] | composite z-score [5] | composite z-score [6] | composite z-score [7] | z-score [8] | composite z-score [9] | composite z-score [10] | composite z-score [11] | z-score [12] | z-score [13] | z-score [14] | composite z-score [15] | z-score [16] | composite z-score [17] | composite z-score [18] | composite z-score [19] | composite z-score [20] |
| --- | --- | --- | --- | --- | --- | --- | --- | --- | --- | --- | --- | --- | --- | --- | --- | --- | --- | --- | --- | --- |
| O=C1[C@H]2C=C(I)[C@H](C[C@@H]2c2ccccc2)[C@@]12CO2 | -0.372 | -0.0809 | -0.104 | -0.142 | 0.0878 | -0.165 | -0.507 | 1.55 (inactive) | 0.281 | -0.214 | 0.298 | -3.2 (inactive) | -19.3 (active) | -2.84 (inactive) | -0.0459 | -0.924 (inactive) | -0.238 | 0.355 | -0.183 | -0.139 |
| Cc1ccc(S[C@]2(C(=O)NCCCN(C)C)CC(=O)N(C3Cc4ccccc4C3)[C@@H]2c2ccc(CO)cc2I)cc1 | 0.533 | -0.602 | -0.0281 | -0.25 | 0.0374 | 1.88 | 0.522 | -0.967 (inactive) | 0.404 | -0.0373 | 0.961 | -0.471 (inactive) | -2.87 (inactive) | 1.32 (inactive) | 1.14 | -0.42 (inactive) | -0.035 | -0.978 | -0.105 | -0.0828 |
| COC(=O)C(CC#Cc1ccc2c(c1)[C@]1(C(=O)N2)[C@H](c2ccccc2OCCO)N2[C@H](c3ccccc3)[C@H](c3ccccc3)OC(=O)[C@H]2[C@@H]1C(=O)N1CCc2cc(OC)c(OC)cc2C1)C(=O)OC | -0.152 | 0.179 | -0.0087 | 0.382 | 1.15 | 0.834 | 1.3 | -1.14 (inactive) | 0.383 | -0.374 | 1.53 | 2.1 (inactive) | 1.13 (inactive) | 4.27 (inactive) | 3.01 | 0.463 (inactive) | -0.174 | 1.08 | 1.09 | 0.0355 |
| O=C1C2C=CC(C(O)C3CCCCC3)N(n3cnnc3)C2C(=O)N1Cc1ccccc1 (stereo not given) | -0.0187 | 0.396 | 0.0498 | 0.792 | 0.884 | 1.07 | 1.3 | 1.11 (inactive) | 1.47 | -0.299 | 1.51 | -0.509 (inactive) | 0.266 (inactive) | -0.98 (inactive) | 3.15 | 0.596 (inactive) | 0.145 | 0.915 | 1.06 | 0.0201 |
| COc1ccc(C(=O)Nc2cccc(CN3C(=O)[C@]4(O[C@H](CC(=O)N5Cc6ccccc6C[C@H]5CO)[C@@H]([Si](C)(C)c5ccc(OC)cc5)[C@@H]4C)c4ccccc43)c2)cc1 | -0.24 | 0.822 | -0.159 | 0.426 | 0.424 | 0.466 | 0.762 | -1.66 (inactive) | 0.208 | -0.211 | 1.55 | 0.143 (inactive) | 1.46 (inactive) | 1.79 (inactive) | 0.906 | 2.31 (inactive) | -0.186 | 1.73 | 1.1 | -0.027 |
| CC[C@@H]1C=C(C(=O)O)[C@H](c2ccc(OC)cc2)N1S(=O)(=O)c1ccc(C)cc1 | 0.0675 | -0.194 | -0.128 | -0.0542 | 0.0174 | 0.993 | 1.28 | 0.267 (inactive) | 0.233 | -0.0994 | -0.222 | -0.639 (inactive) | 0.211 (inactive) | -0.113 (inactive) | 2.15 | -1.04 (inactive) | -0.0491 | -0.199 | 0.624 | -0.0828 |
| COc1ccc(C(O)C2C=CC3C(=O)N(C)C(=O)C3N2N(c2ccccc2)c2ccccc2)cc1 (stereo not given) | 0.967 | 1.17 | 0.0148 | 0.209 | 1.41 | 0.941 | 1.22 | 0.57 (inactive) | 0.982 | 0.0972 | 0.923 | -0.054 (inactive) | 0.733 (inactive) | 1.08 (inactive) | 2.18 | -0.994 (inactive) | 0.276 | 0.269 | 0.791 | -0.111 |
| Cc1ccccc1C(O)C1C=CC2C(=O)N(c3ccccc3)C(=O)C2N1Nc1ccccc1 (stereo not given) | 0.457 | 0.573 | 0.133 | 1.15 | 1.61 | 2.18 | 1.31 | -1.78 (inactive) | 1.06 | 0.0741 | 1.53 | 0.555 (inactive) | 0.828 (inactive) | 0.0369 (inactive) | 3.42 | -0.555 (inactive) | 0.307 | 0.219 | 1.03 | 0.183 |
| C=CCC(OC(C)=O)[C@@H]1[C@@H](N(Cc2cc3ccccc3o2)C(=O)c2cccc3ccccc23)c2cc(OCCCO)ccc2N1C(=O)c1ccc2ccccc2n1 (stereo not given in full) | 1.68 | 0.27 | -0.116 | 0.0823 | 0.16 | -0.0193 | -0.112 | -1.53 (inactive) | -0.061 | -0.125 | 0.109 | 0.472 (inactive) | -0.8 (inactive) | 0.12 (inactive) | 0.588 | 1.06 (inactive) | -0.0285 | 0.728 | -0.127 | -0.182 |
| O=C1C2C=CC(C(O)c3cccs3)N(Nc3ccc([N+](=O)[O-])cc3)C2C(=O)N1c1ccccc1 (stereo not given) | 0.102 | -0.0628 | 0.0543 | 0.362 | 1.19 | 1.67 | 1.23 | 1.05 (inactive) | 0.611 | 0.154 | 0.32 | -0.198 (inactive) | 1.14 (inactive) | 1.88 (inactive) | 2.98 | -0.0849 (inactive) | -0.0636 | -0.13 | 0.788 | -0.0947 |
